The values that follow come from the supplement of paper PMC11001985.

Values without a mark were called inactive.

UniProt Q15149, sequence (Q15149 whole entry): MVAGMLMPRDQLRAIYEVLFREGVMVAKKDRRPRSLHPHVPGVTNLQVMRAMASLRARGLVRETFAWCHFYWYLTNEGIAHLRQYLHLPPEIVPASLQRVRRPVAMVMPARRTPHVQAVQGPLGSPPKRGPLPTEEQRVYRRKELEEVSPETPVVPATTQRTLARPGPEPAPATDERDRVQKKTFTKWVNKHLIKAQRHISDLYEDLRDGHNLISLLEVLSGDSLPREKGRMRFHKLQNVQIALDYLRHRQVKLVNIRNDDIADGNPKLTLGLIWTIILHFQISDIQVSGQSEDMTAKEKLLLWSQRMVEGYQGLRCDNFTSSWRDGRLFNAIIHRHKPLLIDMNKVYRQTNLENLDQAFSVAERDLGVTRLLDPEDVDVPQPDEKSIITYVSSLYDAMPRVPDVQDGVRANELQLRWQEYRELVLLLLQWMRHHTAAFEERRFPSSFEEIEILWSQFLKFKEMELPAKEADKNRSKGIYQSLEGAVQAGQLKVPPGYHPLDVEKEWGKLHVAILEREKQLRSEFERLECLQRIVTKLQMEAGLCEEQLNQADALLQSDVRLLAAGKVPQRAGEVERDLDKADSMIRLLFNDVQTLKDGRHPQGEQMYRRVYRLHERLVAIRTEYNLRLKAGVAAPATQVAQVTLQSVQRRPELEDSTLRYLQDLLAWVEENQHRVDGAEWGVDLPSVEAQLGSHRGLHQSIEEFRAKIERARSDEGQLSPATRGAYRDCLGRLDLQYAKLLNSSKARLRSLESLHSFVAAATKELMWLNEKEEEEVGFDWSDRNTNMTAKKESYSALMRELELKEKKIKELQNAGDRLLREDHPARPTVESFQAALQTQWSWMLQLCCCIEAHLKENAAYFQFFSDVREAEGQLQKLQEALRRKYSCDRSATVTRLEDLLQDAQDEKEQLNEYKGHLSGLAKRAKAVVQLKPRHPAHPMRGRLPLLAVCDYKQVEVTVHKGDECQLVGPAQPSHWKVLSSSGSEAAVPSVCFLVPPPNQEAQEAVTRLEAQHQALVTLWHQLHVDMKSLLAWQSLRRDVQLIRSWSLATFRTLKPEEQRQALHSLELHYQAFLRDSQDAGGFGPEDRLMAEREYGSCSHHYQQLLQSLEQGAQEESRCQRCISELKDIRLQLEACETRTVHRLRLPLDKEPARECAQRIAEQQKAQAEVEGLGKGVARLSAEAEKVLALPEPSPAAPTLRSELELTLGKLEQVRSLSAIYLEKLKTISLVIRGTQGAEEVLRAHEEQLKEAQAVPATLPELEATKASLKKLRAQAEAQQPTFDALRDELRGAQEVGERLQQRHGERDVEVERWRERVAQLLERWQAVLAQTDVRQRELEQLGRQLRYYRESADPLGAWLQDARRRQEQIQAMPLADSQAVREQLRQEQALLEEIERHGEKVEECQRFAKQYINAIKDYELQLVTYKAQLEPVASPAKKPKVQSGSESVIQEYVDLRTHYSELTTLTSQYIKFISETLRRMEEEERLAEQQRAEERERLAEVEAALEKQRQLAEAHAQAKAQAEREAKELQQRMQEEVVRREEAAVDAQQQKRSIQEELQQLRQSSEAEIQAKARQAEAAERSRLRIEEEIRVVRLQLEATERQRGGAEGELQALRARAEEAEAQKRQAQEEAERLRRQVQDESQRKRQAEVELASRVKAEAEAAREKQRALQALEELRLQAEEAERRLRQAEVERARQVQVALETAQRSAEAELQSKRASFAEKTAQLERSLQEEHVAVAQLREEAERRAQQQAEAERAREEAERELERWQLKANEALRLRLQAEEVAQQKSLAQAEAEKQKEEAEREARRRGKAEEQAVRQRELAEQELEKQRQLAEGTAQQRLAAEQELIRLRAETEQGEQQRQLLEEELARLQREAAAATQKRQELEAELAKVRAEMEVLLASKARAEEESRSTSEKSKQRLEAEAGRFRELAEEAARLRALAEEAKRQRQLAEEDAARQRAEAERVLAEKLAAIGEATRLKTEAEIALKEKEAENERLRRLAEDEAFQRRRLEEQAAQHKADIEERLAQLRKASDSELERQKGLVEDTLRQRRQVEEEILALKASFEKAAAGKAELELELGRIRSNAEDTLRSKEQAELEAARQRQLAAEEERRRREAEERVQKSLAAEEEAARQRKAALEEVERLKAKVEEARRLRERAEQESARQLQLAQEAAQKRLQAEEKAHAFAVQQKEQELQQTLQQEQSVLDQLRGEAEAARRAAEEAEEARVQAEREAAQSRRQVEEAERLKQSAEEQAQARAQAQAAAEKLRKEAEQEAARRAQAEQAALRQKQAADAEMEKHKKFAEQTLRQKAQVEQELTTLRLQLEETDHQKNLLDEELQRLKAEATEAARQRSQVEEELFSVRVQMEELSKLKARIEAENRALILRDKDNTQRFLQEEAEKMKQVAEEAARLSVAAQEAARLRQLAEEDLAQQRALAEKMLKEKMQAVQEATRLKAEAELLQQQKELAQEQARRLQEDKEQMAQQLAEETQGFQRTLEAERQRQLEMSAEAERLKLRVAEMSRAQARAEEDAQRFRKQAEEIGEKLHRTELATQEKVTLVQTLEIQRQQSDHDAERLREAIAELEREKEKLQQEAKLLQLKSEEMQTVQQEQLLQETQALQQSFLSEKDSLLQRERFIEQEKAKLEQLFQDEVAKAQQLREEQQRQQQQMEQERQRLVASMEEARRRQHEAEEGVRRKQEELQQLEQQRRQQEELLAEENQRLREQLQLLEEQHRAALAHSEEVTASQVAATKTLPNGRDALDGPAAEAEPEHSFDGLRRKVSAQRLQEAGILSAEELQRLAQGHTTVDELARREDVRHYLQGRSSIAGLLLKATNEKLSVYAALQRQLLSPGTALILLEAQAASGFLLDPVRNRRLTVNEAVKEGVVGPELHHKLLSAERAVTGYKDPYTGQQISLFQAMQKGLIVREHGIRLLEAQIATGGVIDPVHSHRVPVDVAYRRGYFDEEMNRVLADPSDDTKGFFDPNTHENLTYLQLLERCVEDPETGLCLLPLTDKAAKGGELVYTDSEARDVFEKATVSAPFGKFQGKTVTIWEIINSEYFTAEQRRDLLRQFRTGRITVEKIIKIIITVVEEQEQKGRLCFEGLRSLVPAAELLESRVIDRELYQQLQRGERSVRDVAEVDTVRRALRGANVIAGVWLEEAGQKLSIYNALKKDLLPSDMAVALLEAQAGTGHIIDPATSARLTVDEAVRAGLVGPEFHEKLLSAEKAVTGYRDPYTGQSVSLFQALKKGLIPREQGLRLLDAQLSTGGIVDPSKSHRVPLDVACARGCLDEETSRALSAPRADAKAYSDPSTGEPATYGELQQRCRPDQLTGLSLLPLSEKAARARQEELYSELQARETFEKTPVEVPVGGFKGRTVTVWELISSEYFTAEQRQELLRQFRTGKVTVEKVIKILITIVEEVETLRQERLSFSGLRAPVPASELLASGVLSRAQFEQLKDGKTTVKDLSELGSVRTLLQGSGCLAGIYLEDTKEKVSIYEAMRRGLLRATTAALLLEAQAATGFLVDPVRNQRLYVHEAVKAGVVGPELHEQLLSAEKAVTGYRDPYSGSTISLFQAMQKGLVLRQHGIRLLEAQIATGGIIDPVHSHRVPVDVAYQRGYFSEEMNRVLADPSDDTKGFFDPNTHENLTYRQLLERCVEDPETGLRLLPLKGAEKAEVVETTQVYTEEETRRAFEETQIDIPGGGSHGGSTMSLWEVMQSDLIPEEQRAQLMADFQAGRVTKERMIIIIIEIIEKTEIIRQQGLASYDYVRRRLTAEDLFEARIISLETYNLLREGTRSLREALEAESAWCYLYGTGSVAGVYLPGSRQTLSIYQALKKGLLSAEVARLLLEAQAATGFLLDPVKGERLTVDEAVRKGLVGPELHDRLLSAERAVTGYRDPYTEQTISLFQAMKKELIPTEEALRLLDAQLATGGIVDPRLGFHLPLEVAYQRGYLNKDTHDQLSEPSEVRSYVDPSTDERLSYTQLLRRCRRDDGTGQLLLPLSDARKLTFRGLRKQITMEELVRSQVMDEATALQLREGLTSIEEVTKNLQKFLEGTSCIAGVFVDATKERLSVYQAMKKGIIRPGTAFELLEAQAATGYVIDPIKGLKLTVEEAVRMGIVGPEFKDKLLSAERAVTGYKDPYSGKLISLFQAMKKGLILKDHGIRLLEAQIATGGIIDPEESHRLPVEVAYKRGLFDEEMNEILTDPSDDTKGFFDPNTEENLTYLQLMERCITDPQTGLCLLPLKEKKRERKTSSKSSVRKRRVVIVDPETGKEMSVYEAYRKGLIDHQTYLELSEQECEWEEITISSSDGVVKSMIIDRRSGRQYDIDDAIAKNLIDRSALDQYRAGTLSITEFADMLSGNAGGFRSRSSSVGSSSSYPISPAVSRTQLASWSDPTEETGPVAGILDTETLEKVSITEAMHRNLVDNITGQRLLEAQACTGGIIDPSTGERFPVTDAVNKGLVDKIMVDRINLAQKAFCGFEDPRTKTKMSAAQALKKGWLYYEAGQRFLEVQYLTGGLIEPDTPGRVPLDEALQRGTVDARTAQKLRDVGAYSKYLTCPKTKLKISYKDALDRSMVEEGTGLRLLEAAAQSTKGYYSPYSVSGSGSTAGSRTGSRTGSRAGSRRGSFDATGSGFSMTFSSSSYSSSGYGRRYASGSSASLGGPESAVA
UniProt P05186, sequence (P05186 whole entry): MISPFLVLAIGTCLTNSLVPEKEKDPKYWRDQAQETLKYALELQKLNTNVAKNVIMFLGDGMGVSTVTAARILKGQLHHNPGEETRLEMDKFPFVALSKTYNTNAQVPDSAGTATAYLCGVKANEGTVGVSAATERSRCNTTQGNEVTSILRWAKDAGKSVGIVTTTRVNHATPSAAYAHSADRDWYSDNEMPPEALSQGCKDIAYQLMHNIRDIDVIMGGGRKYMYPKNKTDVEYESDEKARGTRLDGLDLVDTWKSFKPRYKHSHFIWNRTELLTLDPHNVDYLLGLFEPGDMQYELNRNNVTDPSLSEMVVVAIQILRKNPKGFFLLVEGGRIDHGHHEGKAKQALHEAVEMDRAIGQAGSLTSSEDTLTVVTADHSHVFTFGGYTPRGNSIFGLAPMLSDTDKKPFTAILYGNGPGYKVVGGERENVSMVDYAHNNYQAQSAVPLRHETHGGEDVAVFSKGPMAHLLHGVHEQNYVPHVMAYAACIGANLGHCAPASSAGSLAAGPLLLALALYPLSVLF

Compound in the assay: C#CCNC(=O)CCSSCCC(=O)NCCc1ccc(C=O)c(C=O)c1
The assay can be described thus: lysine labeling ratio R10:1 (500 µM / 50 µM probe), SILAC-ABPP in living cells; higher = lower intrinsic lysine reactivity toward the probe, active = 2 or less. Conditions: HeLa; probe concentrations 500 vs 50 µM. The method in brief: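 An alkyne-tagged lysine probe with a disulfide linker labelled living HeLa cells in PBS at room temperature at either 50 µM or 500 µM, using SILAC light and heavy cells in forward and reverse label swaps. Lysates were mixed, clicked to biotin-azide, trypsin-digested, enriched on neutravidin, DTT-released, alkylated and measured by LC-MS/MS on a TIMS-TOF Pro. Each lysine's R is the filtered median high-probe/low-probe MS1 peptide ratio, combined as the median over forward and reverse replicates, with 20 as the upper limit.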
For “ITGAV (lysine site: K446) (UniProt P06756)”, the “lysine labeling ratio R10:1” value was 2.59.
The figure for “SPTAN1 (lysine site: K1334) (UniProt Q13813)” is 3.63.
Regarding “CHCHD3 (lysine site: K45) (UniProt Q9NX63)”, the “lysine labeling ratio R10:1” value was 1.56 (active).
The figure for “RPS3 (lysine site: K108) (UniProt P23396)” is 4.95; for “ACSL3 (lysine site: K679) (UniProt O95573)” it is 2.71.
The figure for “TGFBR3 (lysine site: K314) (UniProt Q03167)” is 1.51 (active); for “FAS (lysine site: K126) (UniProt P25445)” it is 2.16.
The figure for “PFN1 (lysine site: K54) (UniProt P07737)” is 3.31; for UniProt Q8WXI7 (lysine site: K14239) it is 4.55; for UniProt P05787 (lysine site: K11) it is 6.14.
As to UniProt Q15149 (lysine site: K630), the “lysine labeling ratio R10:1” value is 7.1.
The figure for “F11R (lysine site: K178) (UniProt Q9Y624)” is 5.39; for “SLC9A6 (lysine site: K61) (UniProt Q92581)” it is 4.56.
The figure for UniProt P25705 (lysine site: K175) is 2.16; for “SDCBP (lysine site: K109) (UniProt O00560)” it is 5.45.
The figure for “CNP (lysine site: K402) (UniProt P09543)” is 2.29; for “FN1 (lysine site: K2030) (UniProt P02751)” it is 0.807 (active); for “HSPD1 (lysine site: K31) (UniProt P10809)” it is 4.2.
With UniProt P05186 (lysine site: K241), the “lysine labeling ratio R10:1” value is 3.23.
As for UniProt Q15149 (lysine site: K2350), the “lysine labeling ratio R10:1” value was 4.82.
The figure for “P4HB (lysine site: K81) (UniProt P07237)” is 6.39; for UniProt Q8WXI7 (lysine site: K13228) it is 11.9.
The figure for “IGF1R (lysine site: K47) (UniProt P08069)” is 3.62; for “ITIH1 (lysine site: K125) (UniProt P19827)” it is 4.42; for “ENO1 (lysine site: K422) (UniProt P06733)” it is 2.65.
The figure for UniProt Q9BTX1 (lysine site: K628) is 5.32.
Consider “VASN (lysine site: K133) (UniProt Q6EMK4)”, for which the “lysine labeling ratio R10:1” value was 4.74.
The figure for “MCAM (lysine site: K217) (UniProt P43121)” is 2.14.
The figure for “CCT8 (lysine site: K20) (UniProt P50990)” is 2.11; for “RPL10A (lysine site: K196) (UniProt P62906)” it is 2.81; for “SLC7A11 (lysine site: K222) (UniProt Q9UPY5)” it is 2.71.
The figure for “PTPRS (lysine site: K379) (UniProt Q13332)” is 2.21.
Take “CTNNA1 (lysine site: K199) (UniProt P35221)”: the “lysine labeling ratio R10:1” value was 1.43 (active).
The figure for “IGSF3 (lysine site: K642) (UniProt O75054)” is 1.12 (active).
The figure for TST (lysine site: K24) (UniProt Q16762) is 2.33; for “ECE1 (lysine site: K676) (UniProt P42892)” it is 3.15.
The figure for “HNRNPL (lysine site: K538) (UniProt P14866)” is 1.29 (active); for “SERPINH1 (lysine site: K410) (UniProt P50454)” it is 4.84.
As for UniProt O95084 (lysine site: K270), the “lysine labeling ratio R10:1” value is 2.67.
The figure for “SERBP1 (lysine site: K122) (UniProt Q8NC51)” is 11.8.
